Results taken from PubChem BioAssay (NCI).
The panel holds about 79,000 compounds, 15% with a hit somewhere; the sample as a whole holds those more often. No stated cut-off is given here; in the data, active means growth inhibition above about 70%; inactive means the rest.

Columns and labels:
[1] = NCI Yeast Anticancer Drug Screen. Data for the rad50 strain (AID 155);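 further: 0% = growth of vehicle-only cultures of the same strain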; conditions: S. cerevisiae rad50 strain growth inhibition; at 50.0 µM; stronger effect = higher value
Procedure, shortened: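 Growth of the mutant yeast was measured after compound exposure and referenced to vehicle-treated cultures.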

[2] = NCI Yeast Anticancer Drug Screen. Data for the mec2-1 strain (AID 157); conditions: S. cerevisiae mec2-1 strain, at 50.0 µM, stronger effect = higher value
Procedure, shortened: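 Vehicle-treated cultures served as reference for growth inhibition of compound-exposed mec2-1 yeast.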

[3] = NCI Yeast Anticancer Drug Screen. Data for the sgs1 mgt1 strain (AID 161);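 further: 0% = growth of cultures given vehicle only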; conditions: S. cerevisiae sgs1 mgt1 strain, at 50.0 µM, stronger effect = higher value
Procedure, shortened: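 Read-out: growth inhibition vs vehicle controls. Cells: mutant yeast strain deficient in DNA damage repair.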

[4] = NCI Yeast Anticancer Drug Screen. Data for the cln2 rad14 strain (AID 165);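 further: 0% = growth equal to vehicle treated cultures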; conditions: S. cerevisiae cln2 rad14 strain, at 50.0 µM, stronger effect = higher value
Procedure, shortened: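 Each compound was tested on cln2 rad14 yeast. Inhibition of growth was calculated against vehicle-exposed controls.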

[5] = NCI Yeast Anticancer Drug Screen. Data for the bub3 strain (AID 167); conditions: S. cerevisiae bub3 mutant strain, at 50.0 µM, stronger effect = higher value
Procedure, shortened: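 Whole-cell yeast assay. The mutant strain was incubated with compounds, and growth inhibition was determined by comparison with vehicle-treated cells.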

[6] = NCI Yeast Anticancer Drug Screen. Data for the mlh1 rad18 strain (AID 175); conditions: S. cerevisiae mlh1 rad18 strain growth inhibition; at 50.0 µM; stronger effect = higher value
Procedure, shortened: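 Vehicle-treated cultures served as the reference for growth inhibition in a yeast strain carrying DNA damage repair alterations exposed to each compound.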

Measured: growth inhibition

O=C1c2ccccc2C2(O)Nc3cc(O)ccc3C12O (configuration not stated)
inactive: [1] -24.6% | [2] -23.1% | [3] -15.1% | [4] -14.1% | [5] -11.8% | [6] -19.6%

CCCCCCCCCCCCCCCC(=O)O[C@@H]1[C@@H](C)[C@@]2(O)[C@@H](C=C(CO)C[C@]3(O)C(=O)C(C)=C[C@@H]23)[C@H]2[C@]1(OC(C)=O)[C@]2(C)CO
inactive: [1] 14.8% | [2] 2.75% | [3] 20.1% | [4] 30.9% | [5] 21.1% | [6] -71.2%

COC1=CC(=O)C(C2OC(=O)C(Cl)=C2Cl)=CC1=O (configuration not stated)
inactive: [1] 8.1% | [2] 7.3% | [3] -2.45% | [4] -11.4% | [5] 16.6% | [6] 13.2%

O=[N+]([O-])c1ccc(C=NCCO)cc1
inactive: [1] 8.75% | [2] 8.55% | [3] 3.7% | [4] -1% | [5] 9.2% | [6] -5.4%

CCOc1ccc(Nc2ncnc3sc4c(c23)CCCC4)cc1
inactive: [1] 10.3% | [2] -1% | [3] -1.15% | [4] 12.7% | [5] 17.2% | [6] 8.9%

CN(C)S(=O)(=O)N(C)C
inactive: [1] -1.55% | [2] 6.4% | [3] 15.4% | [4] 6.1% | [5] -8.45% | [6] 26.2%

Nc1cccc2c(S(=O)(=O)O)cccc12
inactive: [1] -2.9% | [2] -3.15% | [3] -11.9% | [4] -66.7% | [5] 0.3% | [6] 0.75%

CCOCCOC(=O)c1ccc(C(N)=NC2CCCCC2)cc1
inactive: [1] 0.05% | [2] -2.4% | [3] 3.75% | [4] -4.1% | [5] 0.1% | [6] -1.4%

CCc1cc(C(C)(C)C)c(O)c(C(C)(C)C)c1
inactive: [1] 33.6% | [2] 9.65% | [3] 6.25% | [4] 25.2% | [5] 8.4% | [6] 35.4%

COc1ccc(C2=NN(C(C)=O)c3nc4ccccc4nc3O2)cc1
inactive: [1] -25.2% | [2] -28.8% | [3] -20% | [4] -5.9% | [5] -24.6% | [6] -12.6%

COC(=O)CCNCCSC(=O)c1ccccc1
inactive: [1] 23.5% | [2] -9.1% | [3] -6% | [4] 12.9% | [5] 8.55% | [6] 4.6%

Cc1cc(=O)n(-c2c(C)cccc2Cl)c(/C=C(\O)c2ccncc2)n1
inactive: [1] 4.25% | [2] -2.65% | [3] 3.8% | [4] 8.3% | [5] 4.15% | [6] 2.85%

COc1cc(N)c2c(c1)SC(c1ccccc1)C(=O)N2 (configuration not stated)
inactive: [1] -23.6% | [2] 4.25% | [3] 1% | [4] 14.1% | [5] 32.6% | [6] 15.7%

CCOC(=O)/C=C/C(=O)NNS(=O)(=O)CCC(N)C(=O)O (configuration not stated)
inactive: [1] -6.65% | [2] 13.4% | [3] 0.5% | [4] 2.8% | [5] 6.8% | [6] 0.45%

O=S(=O)(Nc1ccc(Cl)cc1)c1ccc(F)cc1
inactive: [1] -9.45% | [2] -15.8% | [3] -11.6% | [4] 11.9% | [5] -29.1% | [6] 3.95%

CC1(C)[C@@H]2C[C@H]1C(Cc1ccccc1C[C@H]1c3cc(-c4ccccn4)ncc3[C@H]3C[C@@H]1C3(C)C)c1cc(-c3ccccn3)ncc12 (some centres not stated)
inactive: [1] 43.3% | [2] 39.3% | [3] 10.4% | [4] 24.4% | [5] 12.2% | [6] -32.4%

CN(C)CCC(c1ccccc1)c1ccccc1
inactive: [1] -22.4% | [2] -2.85% | [3] 13.7% | [4] -13.6% | [5] 14.7% | [6] -5.8%

Cc1[nH]nc2c(=O)n(N)nnc12
inactive: [1] 18.4% | [2] 7.3% | [3] 0.35% | [4] -16.9% | [5] -15.8% | [6] 26.4%

CCC(=O)NN1C(=O)c2ccccc2C1=O
inactive: [1] -13.8% | [2] -15.4% | [3] -23.4% | [4] -13.2% | [5] -16.5% | [6] -10.2%

Cc1cccc(C)c1NC(=S)/N=C/C1=C(O)c2ccccc2C1=O
inactive: [1] -36.8% | [2] -17.2% | [3] -10.2% | [4] 13.8% | [5] -7.5% | [6] 23.6%

CN(Cc1cccc(Cl)c1)C(=O)Nc1ccccc1Cl
inactive: [1] -1.25% | [2] 48.8% | [3] 47.5% | [4] -21% | [5] 34.6% | [6] 53.4%

Cc1ccc(S(=O)(=O)OC(c2ccc(C(OS(=O)(=O)c3ccc(C)cc3)(C(F)(F)F)C(F)(F)F)cc2)(C(F)(F)F)C(F)(F)F)cc1
inactive: [1] 4.45% | [2] 6.65% | [3] -17.8% | [4] 10.8% | [5] 4.4% | [6] 4.7%

COc1ccc(C(=O)N2CCOCC2)cc1
inactive: [1] -8% | [2] -16.6% | [3] -0.9% | [4] 31.9% | [5] -3.05% | [6] -10.6%

Cc1ccc(S(=O)(=O)Nc2ccccc2C(=O)c2ccc(C)c(C)c2)cc1
inactive: [1] 4.1% | [2] -7.15% | [3] -9.9% | [4] -41% | [5] -40.9% | [6] 23.9%

Cc1ccc([N+](=O)[O-])cc1NC(=O)COc1ccc(Cl)cc1Cl
inactive: [1] 6.25% | [2] 0.55% | [3] 13.5% | [4] 10.2% | [5] 1.85% | [6] 1.15%

CC1=CC(OC2CCCCO2)CC(C)(C)C1 (configuration not stated)
inactive: [1] -5.2% | [2] -3% | [3] -11% | [4] -16.4% | [5] 0.05% | [6] -5.15%

O=C1c2ccccc2C(=O)N1CNc1cccc(NCN2C(=O)c3ccccc3C2=O)n1
inactive: [1] -35.8% | [2] -22.1% | [3] -23.1% | [4] 13.4% | [5] -6.5% | [6] -34.8%

CN(C)C=Nc1c2c(nc3ccccc13)CCCC2
inactive: [1] -35.4% | [2] -16.4% | [3] -8.8% | [4] 7.4% | [5] 18.9% | [6] 18.4%

Cc1cc(O)c2c(c1)C(=O)C=CC2=O
inactive: [1] 6.7% | [2] 5.2% | [3] 1.3% | [4] 4.15% | [5] 10.3% | [6] -25.9%

COC(=O)c1ccc(/C=C2\CCc3ccccc3C2=O)cc1
inactive: [1] -9.9% | [2] -9.15% | [3] -16.2% | [4] 12.5% | [5] 14.2% | [6] 11.2%

O=C1c2ccccc2C(=O)N1C/C(Cl)=C/Cl
inactive: [1] -21.9% | [2] -6.5% | [3] -11.4% | [4] -3.65% | [5] 8.75% | [6] -22.6%

Cc1ccccc1N=Nc1c(-c2ccccc2)nn(C(=O)CC(=O)Nc2cccc(Cl)c2)c1-c1ccccc1
inactive: [1] 60.9% | [2] 21.6% | [3] 55.5% | [4] 34.3% | [5] 68% | [6] 41.5%

CNCC(OC(C)C)c1ccc(O)c(O)c1 (configuration not stated)
inactive: [1] -3.3% | [2] -2.85% | [3] -0.05% | [4] -36.4% | [5] -19.2% | [6] 16.2%

COC(=O)C1CC2(C(=O)OC)CC(C(=O)OC)(CC(C(=O)OC)C2=O)C1=O (configuration not stated)
inactive: [1] 9.55% | [2] -0.15% | [3] 14.1% | [4] 11.9% | [5] 18.5% | [6] 3.55%

COC(=O)Nn1c(C)c(C(=O)Nc2ccc(OC)cc2)c(C(=O)OC)c1C
inactive: [1] 32.6% | [2] -16% | [3] 14.3% | [4] 2.8% | [5] 10.2% | [6] 21.6%

CC[N+]1(C)CC2CCC1C2 (configuration not stated)
inactive: [1] 4.55% | [2] 17.1% | [3] 14.5% | [4] -39.9% | [5] 5.85% | [6] -11.8%

COc1c(Cl)cc(Cl)cc1C(c1cc(Cl)cc(Cl)c1OC)C(Cl)(Cl)Cl
inactive: [1] -3.25% | [2] -6.1% | [3] 4.6% | [4] -5% | [5] -3.6% | [6] 7.1%
